Measured values: PubChem BioAssay
Activity calls are given as the source filed them. Unless noted, the rule behind the calls is not given here.

Tests used:
[1] = HepG2 liver cancer cell viability effects, profiling panel, resazurin fluorescence, 24 h, PK04 Diversity Set (AID 1172); details: higher = more signal
[2] = basal S. cerevisiae growth modulation, no modifier, primary screen, OD600, strain BY4716, 24 h, basal condition (AID 1173); details: OD600, 24 h, higher = more signal, called active from +8 up or from −8 down
[3] = MM1S myeloma cell viability, profiling panel, resazurin fluorescence, basal, 24 h, PK04 Diversity Set (AID 1174); details: higher = more signal, called active from +8 up or from −8 down;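 note: MM1S multiple myeloma cell line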
[4] = target: Dihydroorotate dehydrogenase (quinone), mitochondrial (Plasmodium falciparum (isolate 3D7)) (UniProt Q08210); assay: PfDHODH enzyme inhibitors, primary screen, biochemical, C-terminal His tag, absorbance 600 nm (AID 1175); details: DCIP absorbance 600 nm, higher = more signal, called active from +8 up or from −8 down;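 note: recombinant parasite enzyme with a five histidine tag at its C terminus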
Sequence of Dihydroorotate dehydrogenase (quinone), mitochondrial (Plasmodium falciparum (isolate 3D7)) (Q08210 whole entry, looked up): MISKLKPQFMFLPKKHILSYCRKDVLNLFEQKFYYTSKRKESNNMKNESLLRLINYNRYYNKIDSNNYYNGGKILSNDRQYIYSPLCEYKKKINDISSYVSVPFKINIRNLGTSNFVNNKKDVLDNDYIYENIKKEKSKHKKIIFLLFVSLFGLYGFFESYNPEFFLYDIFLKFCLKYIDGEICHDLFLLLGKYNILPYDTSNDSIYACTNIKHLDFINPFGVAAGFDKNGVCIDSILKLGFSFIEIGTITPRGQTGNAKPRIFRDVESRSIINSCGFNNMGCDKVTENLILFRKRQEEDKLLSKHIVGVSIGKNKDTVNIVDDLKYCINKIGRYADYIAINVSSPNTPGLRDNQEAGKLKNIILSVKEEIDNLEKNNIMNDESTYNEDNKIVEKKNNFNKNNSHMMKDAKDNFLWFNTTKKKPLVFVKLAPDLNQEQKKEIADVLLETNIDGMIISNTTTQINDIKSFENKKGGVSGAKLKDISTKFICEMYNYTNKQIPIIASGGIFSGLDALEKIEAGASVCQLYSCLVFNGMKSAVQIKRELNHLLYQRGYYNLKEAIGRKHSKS

[5] = P. aeruginosa biofilm formation inhibitors, primary screen, strain PAO1, LB-PBS medium, absorbance 600 nm (AID 1176); details: P. aeruginosa PAO1 growth/biofilm, A600, 12 h; higher = more signal
[6] = S. cerevisiae RM11-1a growth modifiers, primary screen, strain RM11-1a, OD600, basal, 24 h (AID 1177); details: OD600, 24 h, higher = more signal, called active from +8 up or from −8 down;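 note: cultures grown under basal conditions with no added stressor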
[7] = E. coli acrAB mutant growth effects, primary screen, E. coli filamentation inducers, strain DRC39, OD650, 24 h (AID 1178); details: higher = more signal, called active from +8 up or from −8 down;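 note: growth measured as culture turbidity by optical density at 650 nm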
[8] = E. coli acrAB mutant growth effects, primary screen, E. coli filamentation inducers, strain DRC39, OD650, 48 h (AID 1179);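 note: screen aims at cell division blockers that make cells filament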; details: E. coli DRC39 delta-acrAB growth, higher = more signal, called active from +8 up or from −8 down
[9] = RPMI8226 myeloma cell viability, profiling panel, resazurin fluorescence, basal, 24 h, PK04 Diversity Set (AID 1180); details: higher = more signal;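 note: RPMI8826 multiple myeloma cell line at 5000 cells per well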
[10] = target: E3 ubiquitin-protein ligase XIAP (Homo sapiens) (UniProt P98170); assay: XIAP binders, primary screen, biophysical, small-molecule microarray, fluorescence 635 nm (AID 1181); details: small-molecule microarray binding, higher = more signal;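 note: score merges 667 nm emission and signal to noise over triplicate slides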
Sequence of E3 ubiquitin-protein ligase XIAP (Homo sapiens) (P98170 whole entry, looked up): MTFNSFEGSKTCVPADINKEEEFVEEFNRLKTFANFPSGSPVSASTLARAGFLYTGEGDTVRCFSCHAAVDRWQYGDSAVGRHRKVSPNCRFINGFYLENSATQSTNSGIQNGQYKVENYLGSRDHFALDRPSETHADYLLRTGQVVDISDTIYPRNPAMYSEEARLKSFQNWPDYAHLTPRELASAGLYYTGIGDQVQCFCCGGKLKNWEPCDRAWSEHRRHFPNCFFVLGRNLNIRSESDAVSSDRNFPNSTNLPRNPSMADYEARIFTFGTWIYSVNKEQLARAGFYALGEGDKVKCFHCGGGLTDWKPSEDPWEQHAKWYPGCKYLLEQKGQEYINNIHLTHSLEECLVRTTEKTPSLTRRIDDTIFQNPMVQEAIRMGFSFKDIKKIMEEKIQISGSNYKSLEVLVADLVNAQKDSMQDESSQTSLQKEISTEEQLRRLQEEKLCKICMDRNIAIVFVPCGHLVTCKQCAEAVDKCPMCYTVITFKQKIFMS

[11] = test system: XIP peptide (Xip251-270) binding; assay: small-molecule binders of XIP peptide, primary screen, biochemical, small-molecule microarray, fluorescence 635/667 nm, 0.1 µg/mL protein (AID 1182); details: fluorescent protein binding, 635 nm, higher = more signal, called active from +8 up or from −8 down
XIP peptide (Xip251-270) = assay: small-molecule binders of XIP peptide, primary screen, biochemical, small-molecule microarray, fluorescence 635/667 nm, 0.5 µg/mL protein (AID 1183); details: small-molecule microarray binding, fluorescence 635 nm; higher = more signal
[12] = Plasmodium falciparum growth inhibition, primary screen, strain 3D7, DAPI fluorescence, 100 nL (AID 1184);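 note: parasites grown inside human red blood cells in medium with human serum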; details: P. falciparum 3D7 growth, 3 d, higher = more signal
[13] = target: Homeobox protein Hox-A13 (Mus musculus) (UniProt Q62424); assay: inhibitors of HoxA13-DNA binding, primary screen, biochemical, fluorescence polarization, labeled oligonucleotide (AID 1185); details: 15 min, higher = more signal, called active from +8 up or from −8 down
Sequence of Homeobox protein Hox-A13 (Mus musculus) (Q62424 whole entry, looked up): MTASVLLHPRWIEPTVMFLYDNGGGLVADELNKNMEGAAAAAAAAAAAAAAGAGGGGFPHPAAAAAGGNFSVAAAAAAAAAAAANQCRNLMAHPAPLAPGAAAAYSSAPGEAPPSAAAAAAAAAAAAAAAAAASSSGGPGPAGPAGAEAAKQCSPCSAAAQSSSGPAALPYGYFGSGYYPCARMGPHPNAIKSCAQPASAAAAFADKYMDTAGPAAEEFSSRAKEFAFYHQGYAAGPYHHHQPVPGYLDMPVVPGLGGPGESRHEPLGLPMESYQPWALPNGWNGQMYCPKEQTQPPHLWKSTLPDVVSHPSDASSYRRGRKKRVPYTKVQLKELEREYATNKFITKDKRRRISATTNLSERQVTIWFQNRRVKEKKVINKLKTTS

[14] = inhibitors of hydroxyurea-induced Chk1 phosphorylation, primary screen, imaging, HeLa, phospho-Chk1 antibody, percent positive cells (AID 1186); details: hydroxyurea-induced phospho-Chk1 immunofluorescence imaging, higher = more signal
[15] = inhibitors of hydroxyurea-induced Chk1 phosphorylation, primary screen, imaging, HeLa, phospho-Chk1 nuclear intensity (AID 1187); details: hydroxyurea-induced phospho-Chk1 immunofluorescence imaging, higher = more signal

Compound | z-score [1] | z-score [2] | z-score [3] | composite z-score [4] | z-score [5] | z-score [6] | z-score [7] | z-score [8] | z-score [9] | composite z-score [10] | composite z-score [11] | composite z-score (XIP peptide (Xip251-270)) | z-score [12] | z-score [13] | z-score [14] | z-score [15]
Cc1ccc(S[C@]2(C(=O)NCCCN(C)C)CC(=O)N(Cc3ccccc3Cl)[C@@H]2c2ccc(CO)cc2I)cc1 | -0.0565 | -2.11 (inactive) | -2.51 (inactive) | 0.648 (inactive) | -0.833 (inactive) | 0.995 (inactive) | 0.165 (inactive) | -0.352 (inactive) | -1.5 | -0.133 | 0.0919 (inactive) | 0.856 | -0.344 | -1.48 (inactive) | -0.0214 (inactive) | 0.0301 (inactive)
CC(C)CNC(=O)[C@@H]1c2ccccc2C(=O)N(C2Cc3ccccc3C2)[C@H]1c1ccc(CO)cc1 | 0.98 | -0.283 (inactive) | 0.76 (inactive) | -0.417 (inactive) | 0.444 (inactive) | -1.09 (inactive) | 0.725 (inactive) | 1.03 (inactive) | 1.4 | -0.109 | 0.45 (inactive) | 0.509 | 0.134 | -2.36 (inactive) | -0.281 (inactive) | -0.121 (inactive)
COCCOC(=O)N1C(=O)[C@@]2(c3ccccc31)[C@H](C(=O)N1CCCCCCC1)[C@H]1C(=O)O[C@H](c3ccccc3)[C@H](c3ccccc3)N1[C@@H]2c1ccc(O)cc1 | 0.226 | -0.975 (inactive) | -1.51 (inactive) | -0.862 (inactive) | 1.32 (inactive) | -0.145 (inactive) | -0.0831 (inactive) | -0.303 (inactive) | -1.03 | 0.782 | 3.54 (inactive) | 0.83 | -0.621 | 2.5 (inactive) | -0.391 (inactive) | -0.586 (inactive)
CN(C)CCCC[C@@H]1NC(=O)[C@H]2C[C@@H](C(=O)O)[C@@H](c3cccc(OCCO)c3)N2C1=O | 0.629 | -1.12 (inactive) | 0.499 (inactive) | -0.614 (inactive) | -0.0185 (inactive) | -0.452 (inactive) | -0.0925 (inactive) | -0.151 (inactive) | 0.546 | 0.332 | 0.432 (inactive) | 0.288 | -0.133 | -1.71 (inactive) | -0.791 (inactive) | -0.55 (inactive)
C#CCN(C/C=C/c1ccccc1)[C@H](CO[Si](C)(C)C(C)(C)C)c1ccccc1 | -0.355 | 0.571 (inactive) | -0.668 (inactive) | -0.26 (inactive) | 0.167 (inactive) | 0.244 (inactive) | -1.38 (inactive) | -1.59 (inactive) | -0.764 | -0.295 | 0.141 (inactive) | 0.0247 | -0.775 | -0.229 (inactive) | 0.229 (inactive) | -0.274 (inactive)
N#Cc1ccc(C(O)C2C=CC3C(=O)NC(=O)C3N2Nc2ccccn2)cc1 (centres undefined) | -1.62 | -0.055 (inactive) | -0.601 (inactive) | -0.127 (inactive) | 0.791 (inactive) | -1.57 (inactive) | 0.0007 (inactive) | 1.25 (inactive) | -0.353 | -0.0536 | -0.108 (inactive) | 0.669 | -0.557 | -1.11 (inactive) | -0.0275 (inactive) | 0.114 (inactive)
O=C1N(CCS(=O)(=O)c2ccccc2)c2ccccc2[C@@H]2OC(c3ccc(OCCCO)cc3)=N[C@]12CCS(=O)(=O)c1ccccc1 | 0.546 | 1.24 (inactive) | -0.0861 (inactive) | -0.038 (inactive) | 1.73 (inactive) | 1.8 (inactive) | 0.481 (inactive) | -0.468 (inactive) | -0.63 | -0.265 | 3.92 (inactive) | 0.83 | -2.18 | 0.806 (inactive) | 0.38 (inactive) | 0.682 (inactive)
CC(C)(C)N1CC=CC23O[C@@H]4/C=C\CCCOC(=O)C4[C@H]2C(=O)N(CCCCCCO)[C@@H]3C1=O (some centres undefined) | 0.232 | -0.584 (inactive) | 0.702 (inactive) | -1.58 (inactive) | 1.2 (inactive) | -1.13 (inactive) | -0.11 (inactive) | 0.602 (inactive) | 1.06 | -0.0795 | 0.956 (inactive) | 0.346 | -0.136 | -4.63 (inactive) | 0.114 (inactive) | 1.32 (inactive)
CC(C)C(=C=CC[C@@H](O)c1ccc(OCCO)cc1)CCO | 1 | -3.28 (inactive) | 1.21 (inactive) | -2.88 (inactive) | 0.13 (inactive) | -1.17 (inactive) | 1.61 (inactive) | 1.52 (inactive) | 1.52 | -0.0645 | 0.308 (inactive) | 0.222 | -2.09 | -2.38 (inactive) | -0.201 (inactive) | 1.37 (inactive)
